The campaign covered roughly 69,000 compounds. About 8,600 (12%) showed an effect of 50% or more. Shown is part of a subset that was picked to be rich in strong results.
Test system: Plasmodium berghei
Test: Screen against P. berghei liver stage (PbLuc), transformed with Luciferase, at 10uM
Assay type: functional, HepG2
Conditions: tested at 10 uM

Compound	INHIBITION
CN(Cc1cncnc1)[C@H]1CN(C(=O)c2ccc[nH]2)[C@@H]2CCCO[C@@H]21	58.4%
CCn1ccnc1CN1CCN(CCOc2cccc(C#N)c2)CC1	23.2%
COc1ccc(CC2CCCN2CCCC#N)cc1 (stereo not given)	35.9%
NC(=O)C(CNC(=O)CCc1ccccc1)Cc1ccc(F)cc1 (stereo not given)	33.4%
CCn1nc(C)c2c1cnn2CCNS(=O)(=O)c1ccccc1	-22.2%
CCC(C)NC(=O)c1cc(S(=O)(=O)N2CCCC2)c(C)s1 (stereo not given)	28.3%
Nc1nc(SCc2ccc3c(c2)OCO3)ns1	-14.2%
CN1[C@@H](C(=O)NCC2CC2)C[C@H]2CN(Cc3ccsc3)C[C@H]21	-14.7%
c1ccc2oc(CCCN3CCCCC3Cn3cncn3)nc2c1 (stereo not given)	-41.1%
CCN1CCN(C(C)CNC(=O)Nc2nc3ccccc3s2)CC1 (stereo not given)	59.4%
Cn1cc2ncn([C@H]3CCN(Cc4ccccc4)C3)c(=O)c2n1	-25.1%
Cc1nccn1CCN(C)c1cc(C(C)C)nc2ccnn12	51.3%
COc1ccc(C(=O)Nc2cc(CC(C)C)nn2C)cc1	22.3%
Cc1nccn1CCN(C)C(=O)c1cn(-c2ccccc2)nn1	-32.6%
CC(C)(C)n1ncc(NCC(O)c2ccccc2C(F)(F)F)c(Cl)c1=O (stereo not given)	82.2%
COCCn1c(-c2cccc(OC)c2)cnc1NC(=O)NCC(C)C	25.1%
Cc1noc(C)c1-c1cncc(C2CCCN2Cc2c[nH]cn2)n1 (stereo not given)	32.8%
Cc1cc(NCc2cc3n(n2)CCCN(C(=O)C2CCC2)C3)ncn1	-2.46%
CS(=O)(=O)N1CCOC2(CCN(c3nccs3)CC2)c2ccccc21	5.36%
CCN(CC)S(=O)(=O)c1cc(Br)ccc1OC	-32.9%
Cn1ncnc1CNc1ccccc1C(=O)NC(C)(C)C	1.2%
Cc1ccccc1C(CNc1ncnc2c1CCNC2)N(C)C (stereo not given)	-2.98%
Cc1cc2c(cc1Cl)C=CC1(CCN(CC(=O)NC3CCCC3)CC1)O2	80%

Compound	INHIBITION
COC(=O)CC(NC(=O)c1cccc(CS(C)(=O)=O)c1)c1cccs1 (stereo not given)	71.2%
CSc1ncc(C(=O)N(C)C(C)Cc2ccccn2)cn1 (stereo not given)	-1.16%
CCS(=O)(=O)N1CCC(n2nc(-c3cc(C)oc3C)ccc2=O)CC1	21.1%
COCC1CN(Cc2ccoc2)Cc2nn(C)cc21 (stereo not given)	24.1%
CNC(=O)C1Cn2ccnc2C2(CCN(Cc3cccs3)CC2)O1 (stereo not given)	46.2%
Cc1cc(C(=O)N2CCCC3(CN(C)C(=O)O3)C2)c2ccc(F)cc2n1 (stereo not given)	37.7%
COc1cccc(-c2cc(C(=O)Nc3nc[nH]n3)[nH]n2)c1	-43.7%
Cc1cnn(CC(C)Nc2cnc3ccccc3n2)c1 (stereo not given)	-26.8%
O=S(=O)(c1cccs1)N1CCN(Cc2nc(-c3ccco3)cs2)CC1	57.1%
CCCN1CCCC2(CCN(Cc3cncn3C3CCCCC3)C2)C1=O (stereo not given)	-21.5%
CCc1cc(C)nc(N2CCN(C(C)c3nc(C)no3)CC2)n1 (stereo not given)	53.4%
CCC(C)(CC(=O)O)NC(=O)Cc1ccccc1Br (stereo not given)	-49.7%
CC(=O)N1CCc2ccccc2C1CC(=O)NCc1nnc(C)o1 (stereo not given)	61.2%
Cc1cc(=O)[nH]c(-n2nc(-c3ccccc3)cc2N)n1	65.2%
CC(=O)Nc1cc(CCC2CCN(C(=O)c3ccccn3)CC2)ccn1	10.35%
NCC1[C@H]2CN(Cc3cccc(Cl)c3)C[C@@H]12 (stereo not given in full)	13.7%
CN1CCN(C(=O)c2ccc3c(c2)nc(N2CCOCC2)n3C)CC1=O	-18.9%
CSCC(=O)NC(Cc1ccc(C)cc1)c1ccccn1 (stereo not given)	21.3%
Cc1n[nH]c(C)c1C1COCCN1C(=O)c1cccc(F)c1F (stereo not given)	-0.25%
COCc1ccccc1NC(=O)c1ccoc1	-80.7%
Cc1cc(S(=O)(=O)N2CCCc3ccc(F)cc32)sc1C(=O)O	26.8%
CCS(=O)(=O)N1CCc2ccc(NC(=O)NC(C)(C)C)cc21	46.1%
CCN1CCC2(CC1)CN(CCO)c1ccccc12	-7.94%

Compound	INHIBITION
CN(C)c1nc(NCCCN2CCc3ccccc32)ncc1F	55.1%
Cc1ccc(N(C)S(=O)(=O)c2cc(C(=O)O)cs2)c(C)c1	-42.1%
Cc1cc(-c2cnc(N3CCCC(C)C3)nc2C(C)C)on1 (stereo not given)	26.3%
CC(C)C1CN(C(=O)c2ccc(C(N)=O)cc2)CCS1 (stereo not given)	0.139%
Cc1nc(CN(C)S(=O)(=O)c2ccccc2C(F)(F)F)no1	11.3%
O=S(=O)(c1cccnc1)N1C[C@H]2CC[C@@H](C1)N(Cc1ccccn1)C2	31.7%
CCN1CCCC(O)(CN(C)Cc2ccccc2F)C1 (stereo not given)	8.46%
Cc1cccc(Cc2cc(C)nc(C3CCCNC3)c2)c1 (stereo not given)	54.5%
COc1ccc(-c2csc(N)c2C#N)cc1	40.9%
CC(C)N1CCc2nnc(COc3cncnc3)n2CC1	-2.25%
COc1cccc(CNC(=O)c2cccnc2SC(C)C)c1	7.27%
Cc1ccsc1-c1nccn1C1CC(=O)N(C(C)C)C1 (stereo not given)	35.8%
Cc1cnn(-c2cccc(N3CCCC3)n2)c1	30.3%
CCN(Cc1ccncc1)c1cc(C2CCN2C(C)=O)nc(C)n1 (stereo not given)	19.775%
Cc1[nH]/c(=N\C(=O)c2csc(NCC(C)C)n2)sc1C	89.6%
Oc1cccc(CN2C[C@@H]3CC[C@H]2CN(Cc2ccc(F)cc2)C3)c1	39.5%
CCNC(=O)COc1ccccc1N1CCCC(C)C1 (stereo not given)	36.2%
COc1ccc(CN(C)[C@@H]2CN(C(=O)c3ccnn3C)C[C@H]2O)cc1	-55%
c1ccc(-n2cncn2)c(CNCCn2cccn2)c1	-14.2%
Cc1ncc(C(=O)N2C[C@@H]3CC[C@H]2CN(S(=O)(=O)N(C)C)C3)c(C)n1	34.8%
COCc1cccc(NCc2cccnc2)c1	36.5%
CC(O)c1cnn(-c2ccccc2)c1 (stereo not given)	-6.04%
Cc1ccc(CN2C[C@@H]3C[C@H](C(=O)NCc4cccnc4)[C@H](C2)O3)cc1	42.3%

Compound	INHIBITION
CC1CN(c2ncnc3c2cnn3C)CCN1c1nccs1 (stereo not given)	5.91%
O=C(O)c1ccc(CN2CCC(c3ccnc4ccnn34)CC2)cc1	13.5%
c1cncc(N2CCOCC3(CCCN(Cc4cccs4)C3)C2)c1 (stereo not given)	59.1%
CCC1CN(CCCO)c2ccccc2O1 (stereo not given)	29.8%
O=C(NCCCn1ccnc1)NCC(c1ccco1)N1CCCCC1 (stereo not given)	-67.3%
C=Cn1ncc(CN2C[C@@H]3CCCN3C[C@H]2Cc2ccccc2)c1C	51.5%
O=C(Cn1cc(I)cn1)N1CCNC1=O	-28%
CN1CC(C(=O)NC2(c3ccc(Cl)cc3)CCOCC2)CC1=O (stereo not given)	8.31%
O=C(NCCc1csc(-c2ncccn2)n1)c1cnn2c1CCCC2	-52.5%
CCN1CCn2c(C)cnc2C12CCN(C(=O)COC)CC2	-6.05%
CNC1CCN(C2CCN(c3ccc(-c4ccco4)cc3)CC2)CC1	49%
c1cn(-c2ccc(N3CCC(NC4CC4)CC3)cc2)cn1	56.2%
CC(C)CN1CC[C@@H]2[C@@H]1CCN2C(=O)N(C)C	3.88%
COc1ccc(COCC(O)CNC(=O)c2cc(C)cc(C)c2)cc1 (stereo not given)	17.7%
CCOc1c(F)cccc1C(=O)N(c1cccnc1)C(C)C	55.1%
CCc1ccc(C2CCCCCN2C(=O)CNC(=O)C2CC2)o1 (stereo not given)	63.7%
CC(=O)Nc1ccc(CNC(C)c2c(C)nn(C)c2C)cc1 (stereo not given)	-42.1%
Cn1nc(CNc2ncccn2)c2c1CN(c1cnccn1)CC2	32.1%
CN(Cc1ccccn1)C1CCCN(Cc2noc(C3CC3)n2)C1 (stereo not given)	16.9%
CCN1CCC(CC(=O)N(C)C(C)c2cncs2)CC1 (stereo not given)	0.825%
CS(=O)(=O)CCC(=O)NC1(c2cccc(C(F)(F)F)c2)CCC1	65.6%
O=C(C1CCCC1)N1CCC(C(O)c2ccc(F)cc2)CC1 (stereo not given)	31.7%
NC(=O)C(CNC(=O)CCc1ccsc1)Cc1ccc(F)cc1 (stereo not given)	13.1%

Compound	INHIBITION
O=C(NCc1cncc2c1CCN(CC1CCOC1)C2)c1ccno1 (stereo not given)	-0.813%
Fc1ccc(OCCNC2CCN(Cc3ccccn3)CC2)c(F)c1	53.6%
O=C(O)CC(NC(=O)c1ccccc1OC(F)F)c1cccs1 (stereo not given)	68.8%
CCN(C)S(=O)(=O)c1ccc(Cl)cc1C#N	33.2%
CCn1cc(S(=O)(=O)N2CCCC3(CC=CNC3=O)C2)cn1 (stereo not given)	28.5%
CN1CCCN(c2nccc(-c3cc(C(=O)O)ccn3)n2)CC1	41.4%
Cc1ccc(CNC(=O)c2cc(NC(=O)C3CC3)n(C)n2)o1	-8.95%
CC(NC(=O)c1cccs1)C(=O)NCc1ccccn1 (stereo not given)	21.6%
Cn1cnnc1S(=O)(=O)C1CCN(S(=O)(=O)c2ccc(F)c(Cl)c2)CC1	81.9%
c1nn(C2CCCCC2)cc1-c1cncn1CCCN1CCCCC1	18.75%
Cc1ccc(NC2CCN(C(=O)c3c(C)nn(C)c3Cl)CC2)nn1	1.45%
O=C(CN1CC(n2cccn2)C1)NCCC1=CCCCC1	-77.3%
NC(CC1CCCCC1)c1ccccc1 (stereo not given)	5.15%
COC1CCN(CCNc2ncc(Br)cc2C)CC1	41.5%
CSCCC(=O)N1CCCN(Cc2cnn(C(C)C)c2)CC1	4.71%
COc1ccc(CCN2CC(NCc3ncc[nH]3)CC2=O)cc1 (stereo not given)	-5.19%
CC(C)n1ccnc1CN1CCCN(C(=O)c2cnn(C)c2)CC1	10.9165%
O=C(c1cc2c([nH]c1=O)CCC2)N1CCCCC1c1cccc(F)c1 (stereo not given)	54.7%
CCOc1ccccc1CNS(=O)(=O)c1ccc2c(c1)CCCC(=O)N2	19.4%
CC(C)(C)n1cc(C2=CCN(CCc3ccccc3)CC2)cn1	50.2%
CC1CCCN(CCNC(=O)c2ccn(-c3cccc(F)c3)n2)C1 (stereo not given)	51.1%
CC(C)c1ccc(OCCC(=O)N2CCCN(C(N)=O)CC2)cc1	-4%
CCN(CC)CC(=O)Nc1ccc(-n2ccc(C(N)=O)n2)cc1	50.2%

— ChEMBL document CHEMBL4513216, “Probing the Open Global Health Chemical Diversity Library for Multistage-Active Starting Points for Next-Generation Antimalarials” (ACS Infect Dis, 2020)
